# TDP1 cell noCPT – qHTS for Inhibitors of human tyrosyl-DNA phosphodiesterase 1 (TDP1): qHTS in cells in absence of CPT. DT40 Tdp1-/- hTDP1 cells, no CPT, ATP luminescence, 48 h. Potency, µM (series often up to 46.2 µM), usual class: inhibitors. 420,000 compounds, 15% hits; also: nearly all actives have a fitted effect of over 55% in size
#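 Chicken DT40 Tdp1-/- cells complemented with human TDP1, screened without camptothecin (DMSO vehicle only), 400 cells/well. Compounds pin-transferred, cells incubated at 37 °C for at least 48 hr. Growth read as ATP-dependent luminescence (CellTiter-Glo, 30 min at RT).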
# DT40 TDP1 CPT – growth inhibition of DT40 Tdp1-/-;hTDP1 cells with camptothecin (screen for TDP1 inhibitors). chicken DT40 Tdp1-/-;hTDP1 cells + 20 nM CPT, ATP luminescence, 48 h. Potency, µM (highest dose often 46.2 µM), usual class: inhibitors. 420,000 compounds, 12% hits; also: nearly all actives have a fitted effect of over 55% in size
#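 Chicken DT40 Tdp1-/- cells stably complemented with human TDP1 were seeded at 400 cells/well in medium containing 20 nM camptothecin, exposed to pin-transferred compounds, and grown at 37 °C for at least 48 hr. Viability was read as ATP luminescence.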
# HepG2 viability – counter-screen for TGF-b inhibitors: cytotoxicity in HepG2 cells; HepG2 CAGA-GFP viability, ATP luminescence, 18 h; Potency, µM (doses to about 46.1 µM), hits mostly cytotoxic; 410,000 compounds, 0.76% hits
#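 HepG2 CAGA-GFP cells (1000/well, DMEM with 1% FBS) received compound, then TGF-beta at 500 pg/mL final, and were incubated 18 hours at 37 degrees C. Viability was read by CellTiter-Glo luminescence. Media-only wells were set as complete cell-killing and DMSO as no toxicity.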
# TDP1 block – inhibitors of human tyrosyl-DNA phosphodiesterase TDP1. 350,000 compounds, 0.28% hits. recombinant TDP1, AlphaScreen DNA substrate cleavage. Q9NUW8. Potency, µM (doses to about 130 µM), most hits filed as inhibitors. AID 485290; also: nearly all actives have a fitted effect of over 40% in size
# Target sequence (Q9NUW8 whole entry, looked up): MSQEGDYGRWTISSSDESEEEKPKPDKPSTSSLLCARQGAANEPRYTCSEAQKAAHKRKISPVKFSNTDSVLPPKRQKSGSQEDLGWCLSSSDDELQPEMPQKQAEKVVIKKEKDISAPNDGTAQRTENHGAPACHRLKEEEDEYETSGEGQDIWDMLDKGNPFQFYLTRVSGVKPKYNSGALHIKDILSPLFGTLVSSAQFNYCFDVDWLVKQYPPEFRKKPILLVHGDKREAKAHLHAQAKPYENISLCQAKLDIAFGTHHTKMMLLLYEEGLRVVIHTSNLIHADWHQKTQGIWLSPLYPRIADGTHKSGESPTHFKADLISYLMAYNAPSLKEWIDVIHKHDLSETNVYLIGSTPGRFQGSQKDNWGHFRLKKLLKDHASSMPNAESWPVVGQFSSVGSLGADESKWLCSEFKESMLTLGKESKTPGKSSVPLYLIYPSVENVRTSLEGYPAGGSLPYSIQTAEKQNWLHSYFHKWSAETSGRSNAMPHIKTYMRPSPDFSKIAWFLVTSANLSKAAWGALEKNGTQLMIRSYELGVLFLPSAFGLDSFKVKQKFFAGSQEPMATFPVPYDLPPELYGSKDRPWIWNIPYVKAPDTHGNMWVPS
#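 Tdp1 1 nM final; 15 min RT w/ cpd; substrate 15 nM, 5 min; beads 10 ug/ml, 10 min; AlphaScreen read. Neg ctrl: no enzyme.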
# TGFb inhibitor – inhibitors of TGF-b signaling | HepG2 CAGA-GFP TGF-b/SMAD3 reporter, GFP fluorescence, 18 h; TGF-beta stimulated, 500 pg/mL final | Potency, µM (top dose mostly 46.1 µM), actives largely listed as inhibitors | 410,000 compounds, 1.2% hits; also: nearly all actives have a fitted effect of over 65% in size
#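 GFP signal (ex488/em500-530) from TGF-beta-stimulated HEPG2 CAGA-GFP cells, 500 pg/mL final, 18 h at 37 degrees C in DMEM plus 1% FBS, normalized to unstimulated and DMSO-stimulated controls.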
# IL-1B inflam inh – inhibitors of inflammasome signaling (IL-1 beta secretion); activity change, % at 57.5 µM; 360,000 compounds, 4.7% hits; THP-1 LPS/ATP IL-1B secretion, AlphaLISA, 16 h; active compounds read low; in the data active = activity change below about -50%; inconclusive = mostly about -30% to -49%
#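 Secreted IL-1B measured by AlphaLISA bead assay after 16 h compound exposure of THP-1 cells; compounds (final up to 57.5 uM) added 1 h before LPS (250 ng/mL) and ATP (1.25 mM) stimulation; lower signal means less secretion.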
# A number is an active result; - = inactive; ? = inconclusive; . = no result shown; [ ] = dose if it differs, or a comment. The list is not random: actives were taken first. Their share in the collection is about 18%. Unless noted, calls follow the shape of the dose curve; as a rule, active = well fitted curve in the direction sought with a large enough effect; inconclusive = small, poorly fitted or top-dose-only effect, or another doubt; inactive = no such curve, though single readings can be large; an effect the other way counts as inactive or inconclusive.
SMILES,TDP1 cell noCPT,DT40 TDP1 CPT,HepG2 viability,TDP1 block,TGFb inhibitor,IL-1B inflam inh
COC(=O)C1=C2N(Cc3ccccc3)C(C)=C(C(=O)OC)C(c3ccccc3)N2C(=O)[C@](O)(C(=O)OC)C1 (some centres not stated),.,.,.,-[21 µM],.,.
CCc1nnc(NC(=O)CN2CCN(Cc3cccc(OC)c3)CC2)s1,-,-,-,-,-,-
Cc1ccccc1N1C(N)=NC(N)=NC1(C)C,?,-,-,-,-,-
O=C(Nc1nc(-c2cccs2)cs1)C1=COCCO1,23.1µM,?,-,-,-,-
C=C(C)c1cccc(C(C)(C)NC(=O)N2CCN(c3ccccc3)CC2)c1,?,-,-,-,?,-
COc1ccc(/C=N/n2cnc3scc(-c4cccs4)c3c2=O)cc1OC,?,18µM,-,-,?,-
Cc1[nH]c(-c2ccc(F)cc2)cc1C(=O)N1CCN(c2cccc(Cl)c2)CC1,16.4µM,-,-,.,25.1µM,-87.3
CCOc1ccc(NC(=O)CC2C(=O)N(CC)C(=S)N2CCN2CCOCC2)cc1 (configuration not stated),?,?,-,-,-,-
O=C(NCCc1ccc(Cl)cc1)c1nc(-c2cccc(F)c2)n2c1CCCCC2,9.2µM,18µM,-,-,?,.
CN(C/C=C\c1ccccc1)Cc1cccc2ccccc12,.,.,.,-[21 µM],.,.
COC(=O)c1ccccc1NC(=O)c1ccc2c(c1)CCN2S(=O)(=O)c1ccc(C)cc1,?,-,-,-,-,.
Cc1sc(N)nc1C12CC3CC(CC(C3)C1)C2,?,-,-,-,-,-51.7
CC1CCc2c(sc(NC(=O)CSc3ncn[nH]3)c2C#N)C1 (configuration not stated),23µM,?,-,.,-,-
COc1ccc(C(C)=O)cc1COC(=O)c1cc(=O)c2ccccc2o1,-,-,-,-,-,-
Cc1ccc2nc(Nc3nc(CSc4nc5ccccc5s4)cc(=O)[nH]3)nc(C)c2c1,15µM,12µM,-,-,-,-
O=C(Nc1cccnc1Cl)c1cnn2c1NC(=C1CC1)C=C2C(F)F,8.91µM,?,-,.,-,.
CN(C)c1ccc(CNCCC(Cc2ccccc2)c2ccco2)cc1 (configuration not stated),10.3µM,9.2µM,-,-,?,-99.4
COc1ccc(S(=O)(=O)N2CCOCC2)cc1C(=O)N(C)Cc1ccco1,-,-,-,-,-,-
Cc1cccc(C(=O)Oc2ccccc2/C=N/Nc2ccc([N+](=O)[O-])cc2)c1,16µM,29µM,-,-,-,-
Cc1ccc(SC[C@H](C)CN2CC[C@H](O)CCC2=O)cc1,-,-,-,.,-,.
Cc1ccc(CC(=O)Nc2c(C(=O)N3CCN(c4ccccc4F)CC3)oc3ccccc23)cc1,18µM,?,-,-,?,.
CC1CC(C)CN(C(=O)c2ccc(S(=O)(=O)N3CC(C)CC(C)C3)cc2)C1 (configuration not stated),18µM,23µM,-,-,-,-77
COc1ccc(C(=O)NCCS(=O)(=O)N2CCc3ccccc3C2)cc1,-,-,-,.,-,-
O=C(NC1CCCC1)c1ccc(CSc2nc3cccnc3n2Cc2ccccc2)cc1,16µM,?,-,-,18µM,.
Cc1cc(NC(=O)c2ccc(Cl)c(Cl)c2)ccc1-c1cc2ccccc2oc1=O,-,-,-,-[12.3 µM],-,.
SMILES,TDP1 cell noCPT,DT40 TDP1 CPT,HepG2 viability,TDP1 block,TGFb inhibitor,IL-1B inflam inh
O=C(CC1C(=O)NCCN1C(=O)Nc1ccc(F)cc1F)Nc1cc(Cl)ccc1Cl (configuration not stated),-,-,-,.,-,.
Cc1nc(C)c(Oc2cccc(C(F)(F)F)c2)c(=O)[nH]1,-,-,-,-,-,-
C=CCn1cccc(C(=O)Nc2ccc(C)c(C)c2)c1=O,-,-,-,.,-,-78
O=C(Nc1c(O)c2ccccc2oc1=O)c1cccc(F)c1,-,-,-,-[12.3 µM],-,.
C=C(C)COC(=O)c1ccccc1C(=O)OCC1(C)CO1 (configuration not stated),?,?,-,.,-,-
O=C(NCCCN1CCCCC1)c1cc(Sc2ccc(Cl)cc2)nc2ccccc12,23.1µM,16.4µM,-,-,-,.
O=C(Nc1nc(-c2ccc(Cl)cc2)cs1)C1=COCCO1,23.1µM,23.1µM,-,-,-,-84.0
Cc1ccc(C(=O)Nc2nc(C(N)Cc3ccc(C(F)(F)F)cc3)cs2)cc1 (configuration not stated),?,?,18µM,.,?,-65
CC(=O)c1ccc(N2CCN(C(=O)Nc3ccc(C(C)C)cc3)CC2)cc1,16µM,?,-,-,-,-
Cc1ccc(NC(=O)CC2Sc3ccc(C(F)(F)F)cc3NC2=O)cc1 (configuration not stated),-,-,-,-,-,.
COc1ccc(C(=O)OCc2c(F)cccc2Cl)cc1S(=O)(=O)N1CCOCC1,-,-,-,-,-,-
COc1cccc(-c2csc(N3CCN(C(=O)NC45CC6CC(CC(C6)C4)C5)CC3)n2)c1,13µM,?,-,-,-,-
COc1ccc(NC(=O)CSc2nc(-c3ccc(OC)cc3)[nH]c2-c2ccc(OC)cc2)cc1,?,?,-,-,?,.
Cc1ccc(CNC(=O)c2ccc(C)c(S(=O)(=O)N3CCCCC3)c2)cc1,-,-,-,-,-,-
COc1ccccc1NC(=O)NC1CCCCCCC1,-,-,-,-,-,?
COc1ccc2cc(C(=O)C3CCCN(C(=O)c4cnn(C(C)C)c4)C3)ccc2c1 (configuration not stated),?,26µM,-,-,-,-
COc1c(CC=C(C)C)c(O)cc2oc(=O)c3c4ccc(O)cc4oc3c12,18.4µM,?,-,.,?,-
Cc1cc(C)c(S(=O)(=O)Nc2nnc(C)s2)c(C)c1,18µM,15µM,-,-,-,-
Cc1ccc(CNC(=O)c2cccc(NC(=O)N3CCSc4ncccc43)c2)cc1,21µM,?,-,-,-,.
CC(C)N1CCc2c(sc(NC(=O)c3cc(-c4cccs4)nc4ccccc34)c2C(N)=O)C1,9.2µM,18µM,18µM,-,-,-
Cc1ccc(C(=O)/C=C/c2cc(C#N)n(C)c2C)cc1,?,-,-,-[0.0935 µM],-,-
COc1cc(-c2nnc3sc(C4CCCCC4)nn23)cc(OC)c1OC,23µM,16µM,-,-,?,-

# Compound activity as filed in PubChem.
